High-throughput results deposited in PubChem BioAssay by National Center for Advancing Translational Sciences (NCATS).
This is a sample that favours compounds with a hit; in the whole collection about 3.7% have one here.
WRN helicase inh-1: WRN helicase (human) inhibition | Q14191 | WRN helicase unwinding, fluorescent forked duplex, kinetic | Potency, µM (titrated, usually from 114 µM), for the others: at the top dose activity change, negative = inhibition, hits mostly inhibitors | hit rate 0.46% among 360,000 | AID 651768; note: potency is the fitted concentration of half-maximal effect; % is set by controls: 0 for no effect and ±100 for the full control effect; nearly all actives have a fitted effect of over 55% in size
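WRN at 20 nM final preincubated with compound 15 min at room temperature; reaction started with 100 nM fluorophore/quencher forked duplex oligonucleotide and 2 mM ATP final. Unwinding followed kinetically by red fluorescence (ex 525, em 598 nm).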
TCR act: activates T cell receptor signaling; primary human leukocytes, anti-CD3, IL-2 HTRF, 48 h; Potency, µM (highest dose often 9.22 µM), without a hit: at the top dose activation of IL-2 secretion, hits mostly activators; 330,000 tested, under 10 active; note: % of control where 0% means no effect
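1) Mix primary human leukocytes, a-CD3 beads and compound. 2) Incubate 48 hr. 3) Add HTRF IL-2 reagents (a-IL-2-K, a-IL-2-d2).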
FEN1 inh-1: blocks human flap endonuclease 1 | P39748 | Recombinant FEN1 flap cleavage, fluorescence, 15 min | Potency, µM (titrated, usually from 114 µM), for the others: at the highest dose activity change, negative = inhibition, most hits filed as inhibitors | hit rate 0.35% among 390,000; note: potency is the fitted concentration of half-maximal effect; % is set by controls: 0 for no effect and ±100 for the full control effect; nearly all actives have a fitted effect of over 65% in size
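Reaction started by adding substrate (50 nM final) to 10 nM enzyme after 15 min room-temperature compound preincubation. Reads at 0 and 15 min, with data normalized and fitted to a four-parameter Hill equation.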
PLK1 PBD inh: blocks phosphopeptide binding to human PLK1 polo-box domain; Plk1 PBD binding of FITC phosphopeptide, fluorescence polarization; Potency, µM, for the others: max response, negative = inhibition, actives largely listed as inhibitors; hit rate 2.8% among 360,000; note: potency is the fitted concentration of half-maximal effect; series mostly up to about 57 µM; % is set by controls: 0 for no effect and ±100 for the full control effect; nearly all actives have a fitted effect of over 65% in size
PI5P4K alpha inh: inhibitors of human PI5P4K alpha | P48426 | PI5P4Kalpha enzyme, ADP-Glo luminescence, 60 min; stronger effect = lower value | max response, % | hit rate 1.2% among 330,000 | AID 652105; active = max response of -50% or lower; inconclusive = between -30% and -50%; inactive = -30% or higher; note: value at the top dose of about 77 µM; % is set by controls: 0 for no effect and ±100 for the full control effect
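ADP-Glo luminescence end-point after a 60 min room-temperature kinase reaction. PI5P4Kalpha and substrate in HEPES pH 7.4 buffer with EGTA, 0.1% CHAPS and 5% DMSO; ATP at 5 microM final.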
VDR inhibitor: inhibitors of human vitamin D receptor; VDR-SRC2-3 peptide fluorescence polarization, 2 h; Potency, µM, for inactives: max response, negative = inhibition, usual class: inhibitors; hit rate 0.93% among 400,000; AID 504847; note: potency is the fitted concentration of half-maximal effect; % is set by controls: 0 for no effect and ±100 for the full control effect
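Inhibition of the VDR/SRC2-3 peptide interaction is quantified by fluorescence polarization. Compounds (23 nl, pintool) incubate with the reagents for 2 hours at ambient room temperature.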
FEN1 inh-2: FEN1 inhibition, cherry-pick retest. shares compounds with FEN1 inh-1. Potency, µM, usual class: inhibitors. hit rate 79% among 880. FEN1 flap cleavage, TAMRA/BHQ2 fluorogenic DNA substrate; note: potency is the fitted concentration of half-maximal effect; nearly all actives have a fitted effect of over 60% in size
WRN helicase inh-2: confirmation of human WRN helicase inhibitors. shares compounds with WRN helicase inh-1. WRN helicase DNA unwinding, fluorescence kinetic. Potency, µM (titrated, usually from 57.1 µM), without a hit: at the top dose activity, negative = inhibition, actives largely listed as inhibitors. hit rate 63% among 610; note: potency is the fitted concentration of half-maximal effect; nearly all actives have a fitted effect of over 65% in size
TO DNA binding: binds DNA, flagged in WRN inhibitor counterscreen; shares compounds with WRN helicase inh-1; thiazole orange DNA binding displacement, fluorescence; Potency, µM (titrated, usually from 57.1 µM), for inactives: at the highest dose activity change, negative = inhibition, most hits filed as inhibitors; hit rate 10% among 610; AID 720499;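 note: drop in dye fluorescence marks compound binding to DNA; potency is the fitted concentration of half-maximal effect; % is set by controls: 0 for no effect and ±100 for the full control effect; nearly all actives have a fitted effect of over 60% in size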
BLM helicase inh: blocks human BLM helicase in WRN counterscreen; shares compounds with WRN helicase inh-1; Recombinant BLM helicase DNA unwinding, red fluorescence; Potency, µM (doses to about 57.1 µM), inactives show at the top dose activity change, negative = inhibition, usual class: inhibitors; hit rate 60% among 610; AID 720503; note: potency is the fitted concentration of half-maximal effect; nearly all actives have a fitted effect of over 60% in size
Target sequence (P54132 whole entry, looked up): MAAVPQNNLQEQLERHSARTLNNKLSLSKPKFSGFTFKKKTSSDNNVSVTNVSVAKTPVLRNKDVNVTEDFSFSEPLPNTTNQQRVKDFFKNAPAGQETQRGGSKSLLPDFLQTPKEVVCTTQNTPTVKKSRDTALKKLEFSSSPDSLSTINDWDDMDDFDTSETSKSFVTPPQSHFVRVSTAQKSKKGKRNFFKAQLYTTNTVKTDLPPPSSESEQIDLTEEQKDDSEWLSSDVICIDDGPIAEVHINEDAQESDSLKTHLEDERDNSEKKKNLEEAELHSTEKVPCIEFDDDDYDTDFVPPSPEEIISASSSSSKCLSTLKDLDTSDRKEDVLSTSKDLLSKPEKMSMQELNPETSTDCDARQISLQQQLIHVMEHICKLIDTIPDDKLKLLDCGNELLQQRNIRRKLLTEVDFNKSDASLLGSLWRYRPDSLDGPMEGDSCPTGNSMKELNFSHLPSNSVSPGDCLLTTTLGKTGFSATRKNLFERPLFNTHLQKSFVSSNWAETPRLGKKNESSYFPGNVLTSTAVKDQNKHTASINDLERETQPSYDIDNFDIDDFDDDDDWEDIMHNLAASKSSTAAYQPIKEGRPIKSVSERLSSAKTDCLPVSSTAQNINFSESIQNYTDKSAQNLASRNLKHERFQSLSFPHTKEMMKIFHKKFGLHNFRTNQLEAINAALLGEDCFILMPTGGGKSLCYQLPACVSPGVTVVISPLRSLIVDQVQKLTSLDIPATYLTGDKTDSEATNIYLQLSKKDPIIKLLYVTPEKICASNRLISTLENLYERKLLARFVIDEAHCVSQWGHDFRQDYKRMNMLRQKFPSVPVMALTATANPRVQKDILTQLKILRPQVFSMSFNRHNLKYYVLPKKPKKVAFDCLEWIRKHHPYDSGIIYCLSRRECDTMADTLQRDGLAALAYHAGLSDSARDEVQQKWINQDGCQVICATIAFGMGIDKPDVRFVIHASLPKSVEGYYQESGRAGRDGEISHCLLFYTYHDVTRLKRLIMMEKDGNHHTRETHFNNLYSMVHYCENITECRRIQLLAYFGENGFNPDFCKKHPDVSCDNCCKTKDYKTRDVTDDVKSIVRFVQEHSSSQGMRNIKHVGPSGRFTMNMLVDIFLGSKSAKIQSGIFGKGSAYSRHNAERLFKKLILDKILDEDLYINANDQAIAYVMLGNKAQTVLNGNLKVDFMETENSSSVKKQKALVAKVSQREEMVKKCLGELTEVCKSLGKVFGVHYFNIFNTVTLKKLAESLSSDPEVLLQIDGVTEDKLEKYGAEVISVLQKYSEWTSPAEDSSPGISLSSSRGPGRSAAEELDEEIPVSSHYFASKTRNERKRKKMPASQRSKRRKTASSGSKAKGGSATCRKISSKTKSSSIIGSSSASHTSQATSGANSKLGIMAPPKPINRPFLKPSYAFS
TbPYK confirm: confirmation of Trypanosoma brucei pyruvate kinase inhibitors. shares compounds with PLK1 PBD inh. recombinant TbPYK, Kinase-Glo ATP luminescence. Potency, µM (titrated, usually from 76.9 µM), for the others: at the top dose activity change, negative = inhibition, most hits filed as inhibitors. hit rate 67% among 890; note: potency is the fitted concentration of half-maximal effect; % is set by controls: 0 for no effect and ±100 for the full control effect; nearly all actives have a fitted effect of over 70% in size
TbPYK ADP-Glo: orthogonal confirmation of Trypanosoma brucei pyruvate kinase inhibitors; shares compounds with PLK1 PBD inh; recombinant TbPYK, ADP-Glo luminescence, 60 min; Potency, µM (top dose mostly 76.9 µM), inactives show top-dose activity change, negative = inhibition, usual class: inhibitors; hit rate 62% among 890; AID 720584; note: potency is the fitted concentration of half-maximal effect; % is set by controls: 0 for no effect and ±100 for the full control effect; nearly all actives have a fitted effect of over 75% in size
The depositor's hits bear a star; [ ] = dose if it differs, or a comment. Unless noted, calls come from the whole dose curve; as a rule, active = well fitted curve in the direction sought with a large enough effect; inconclusive = small, poorly fitted or top-dose-only effect, or another doubt; inactive = no such curve, though single readings can be large; an effect the other way counts as inactive or inconclusive.

How did O=C(CN1CCCC2CCCCC21)c1ccc(I)cc1 (centres undefined) do in these assays?
FEN1 inh-1: -5%

What do the screens show for `COc1ccc(CN2C(=O)NC(=O)/C(=C/c3ccc([N+](=O)[O-])s3)C2=O)cc1`?
WRN helicase inh-1: 40µM*; TCR act: 1%; FEN1 inh-1: 14µM*; PLK1 PBD inh: 1.9µM*; PI5P4K alpha inh: -75*; VDR inhibitor: 22µM*; FEN1 inh-2: 17*; TbPYK confirm: 18µM*; TbPYK ADP-Glo: 32µM*

Results for O=C1NC(=O)N(Cc2ccc(F)cc2)C(=O)/C1=C\c1ccc([N+](=O)[O-])s1 ?
WRN helicase inh-1: 40µM*; TCR act: 11%; FEN1 inh-1: 25µM*; PLK1 PBD inh: 2.7µM*; PI5P4K alpha inh: -79*; VDR inhibitor: inconclusive; FEN1 inh-2: 6.7*; WRN helicase inh-2: 15µM*; TO DNA binding: 27µM*; BLM helicase inh: 19µM*; TbPYK confirm: 14µM*; TbPYK ADP-Glo: 16µM*

Results for O=C1NC(=S)N(c2ccccc2)C(=O)/C1=C/c1ccco1 ?
WRN helicase inh-1: 0.95µM*; TCR act: -6%; FEN1 inh-1: 8.9µM*; PLK1 PBD inh: 3µM*; PI5P4K alpha inh: -87*; VDR inhibitor: inconclusive; FEN1 inh-2: 17*; WRN helicase inh-2: 0.96µM*; TO DNA binding: 11µM*; BLM helicase inh: 0.19µM*; TbPYK confirm: 11µM*; TbPYK ADP-Glo: 16µM*

Results for CCCC(=O)O[C@@H]1[C@@H](C)[C@@]2(O)[C@@H](C=C(CO)C[C@@]3(O)C(=O)C(C)=C[C@@H]23)[C@@H]2C(C)(C)[C@]12OC(=O)CCC ?
VDR inhibitor: 11%

How did COc1cccc(N2C(=O)NC(=O)/C(=C/c3ccc([N+](=O)[O-])s3)C2=O)c1 do in these assays?
WRN helicase inh-1: 35µM*; TCR act: 5%; FEN1 inh-1: 40µM*; PLK1 PBD inh: 3µM*; PI5P4K alpha inh: inconclusive; VDR inhibitor: inconclusive; FEN1 inh-2: 15*; TbPYK confirm: 13µM*; TbPYK ADP-Glo: 18µM*

Results for CC#C[C@]1(O)CC[C@H]2C3C=C(C)C4=CC(=O)C=C[C@]4(C)[C@H]3[C@@H](O)C[C@@]21C (some centres undefined) ?
VDR inhibitor: 0%

How did CCCC(Cn1cncn1)c1ccc(Cl)cc1Cl (centres undefined) do in these assays?
VDR inhibitor: -10%

How did COc1ccc(N2C(=O)NC(=O)/C(=C\c3ccc([N+](=O)[O-])s3)C2=O)cc1 do in these assays?
WRN helicase inh-1: 25µM*; TCR act: -6%; FEN1 inh-1: inconclusive; PLK1 PBD inh: 2.7µM*; PI5P4K alpha inh: -63*; VDR inhibitor: 71µM*; FEN1 inh-2: 9.5*; WRN helicase inh-2: 22µM*; TO DNA binding: -17%; BLM helicase inh: -22%; TbPYK confirm: 7.9µM*; TbPYK ADP-Glo: 16µM*

Results for O=C(/C=C/c1ccc(Cl)cc1)N[C@@]12CCC(=O)[C@@H]3Oc4c(O)ccc5c4[C@@]31CCN(CC1CC1)C2C5 ?
VDR inhibitor: 1%

Results for CCN1C(=O)C(=C/C=C/c2ccco2)C(=O)N(CC)C1=S ?
WRN helicase inh-1: 28µM*; TCR act: 2%[46.1 µM]; FEN1 inh-1: 22µM*; PLK1 PBD inh: inconclusive; PI5P4K alpha inh: -97*; VDR inhibitor: 85%; WRN helicase inh-2: 22µM*; TO DNA binding: 98%; BLM helicase inh: 19µM*

How did COc1ccc(CN2CCNCC2)cc1 do in these assays?
WRN helicase inh-1: -2%; TCR act: 1%; FEN1 inh-1: 19%; PLK1 PBD inh: -12%; PI5P4K alpha inh: 1; VDR inhibitor: 5%

Results for COc1ccc(N2C(=O)NC(=O)/C(=C\c3cn(C)c4ccccc34)C2=O)cc1 ?
WRN helicase inh-1: -6%; TCR act: -3%; FEN1 inh-1: 13%; PLK1 PBD inh: -1%; PI5P4K alpha inh: -5; VDR inhibitor: -4%

What do the screens show for `CCOC(=O)C1CCCN(c2ccc([N+](=O)[O-])c3nonc23)C1` (centres undefined)?
WRN helicase inh-1: inconclusive; TCR act: 0%; FEN1 inh-1: inconclusive; PLK1 PBD inh: inconclusive; PI5P4K alpha inh: -2; VDR inhibitor: -10%; FEN1 inh-2: 67*; WRN helicase inh-2: 24µM*; TO DNA binding: inactive; BLM helicase inh: 24µM*

How did COC(=O)C(O)(c1c[nH]c2ccccc12)C(F)(F)F (centres undefined) do in these assays?
WRN helicase inh-1: 7%; TCR act: -1%; FEN1 inh-1: -6%; PLK1 PBD inh: -1%; PI5P4K alpha inh: 0; VDR inhibitor: 7%

How did CCOP(=O)(OCC)OCC do in these assays?
WRN helicase inh-1: -1%; TCR act: 11%; FEN1 inh-1: -2%; PLK1 PBD inh: -14%; PI5P4K alpha inh: -2; VDR inhibitor: 14%

What do the screens show for `Cc1cccc(N2C(=O)/C(=C/N3CCN(C(=O)c4ccco4)CC3)C(=O)NC2=S)c1`?
WRN helicase inh-1: inconclusive; TCR act: -4%; FEN1 inh-1: -11%; PLK1 PBD inh: inconclusive; PI5P4K alpha inh: inconclusive; VDR inhibitor: 16%

What do the screens show for `COc1ccc(N2C(=O)NC(=O)/C(=C/c3ccc([N+](=O)[O-])s3)C2=O)cc1`?
WRN helicase inh-1: 50µM*; TCR act: 5%; FEN1 inh-1: inconclusive; PLK1 PBD inh: 3µM*; PI5P4K alpha inh: -77*; VDR inhibitor: 40µM*; FEN1 inh-2: 19*; WRN helicase inh-2: 19µM*; TO DNA binding: inconclusive; BLM helicase inh: 22µM*; TbPYK confirm: 6.3µM*; TbPYK ADP-Glo: 13µM*

Results for COc1ccc(OC(=O)N(C)C[C@@H]2OCc3cnnn3CCCC(=O)N([C@H](C)CO)C[C@H]2C)cc1 ?
WRN helicase inh-1: -12%; PLK1 PBD inh: -24%; PI5P4K alpha inh: 1

Results for CC(=O)OC[C@]12C[C@H](OC(=O)CC(C)C)C(C)=C[C@H]1O[C@H]1[C@H](O)[C@@H](OC(C)=O)[C@@]2(C)[C@]12CO2 ?
VDR inhibitor: -6%
